These results are taken from PubChem BioAssay (NCATS).

Molecules are shown by their SMILES. For some assays here: Potency and affinity values are given separately. The source made the active and inactive calls.

The conditions of experiment [1]: Ebola virus entry assay, blue channel fluorescence.
For experiment [2] the following is noted: Ebola virus entry reporter assay, green channel fluorescence.
The conditions of experiment [3]: Ebola virus entry cell assay, ratio channel.
Experiment [4] is described as follows: Immunotoxin (HA22) sensitization/mitigation study. Vehicle arm (PBS) (AID 1159510). Further: potency means the concentration at half of the fitted maximal effect. Conditions: cancer cells viability with PBS vehicle (HA22 study); series mostly up to 46.1 µM.
Experiment [5] in a line: Immunotoxin (SS1P) sensitization/mitigation study. Vehicle arm (DMEM) (AID 1159513). Further: potency means the concentration at half of the fitted maximal effect. Conditions: cell viability with vehicle (DMEM); series mostly up to 46.1 µM.
Experiment [6] can be described thus: High-throughput drug toxicity screening in the BPDCN cell line Gen2.2 (AID 1224824).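 Further: cells exposed to compounds for 48 h before reading.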 Conditions: Gen2.2 BPDCN cells; at 45.8 µM (top of the series) unless noted. The method in brief: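 Gen2.2 cells, 500 per well in phenol red-free RPMI with 10% FBS, exposed to compounds 48 h at 37 C, 5% CO2; viability by CellTiter-Glo luminescence. Percent activity scaled to DMSO (100%) and 9.2 uM bortezomib final (0%).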

The conditions of experiment [7]: Ebola virus entry assay, reporter ratio channel; AC50: Channel type: primary unless noted; outcome: Channel type: primary unless noted.
The conditions of experiment [8]: Ebola virus entry assay, blue channel (ratio component).

As for `CCCc1nc(C(C)(C)O)c(C(=O)OCc2oc(=O)oc2C)n1Cc1ccc(-c2ccccc2-c2nn[nH]n2)cc1`, the result in experiment [1], in experiment [2] and in experiment [3] was inactive.
Consider `CCC[C@@]1(CCc2ccccc2)CC(O)=C([C@H](CC)c2cccc(NS(=O)(=O)c3ccc(C(F)(F)F)cn3)c2)C(=O)O1`, for which the molecule was classed as inactive in experiment [1], in experiment [2] and in experiment [3].
Consider `CCOC(=O)[C@H](CCc1ccccc1)N[C@@H](C)C(=O)N1[C@H](C(=O)O)C[C@H]2CCCC[C@@H]21`, for which the call in experiment [1], in experiment [2] and in experiment [3] was inactive.
Turning to `CN1C(=O)OC(C)(C)C1=O`, the call in experiment [1], in experiment [2] and in experiment [3] was inactive.
With `Nc1nc(/C(=C/CC(=O)O)C(=O)N[C@@H]2C(=O)N3C(C(=O)O)=CCS[C@H]23)cs1`, the molecule was classed as inactive in experiment [1], in experiment [2] and in experiment [3].
Regarding `CO/N=C(\C(=O)N[C@@H]1C(=O)N2C(C(=O)O)=CCS[C@H]12)c1csc(N)n1`, the outcome in experiment [1], in experiment [2] and in experiment [3] was inactive.
For the molecule `Nc1nc2[nH]cc(CCc3ccc(C(=O)N[C@@H](CCC(=O)O)C(=O)O)cc3)c2c(=O)[nH]1`, the call in experiment [1], in experiment [2] and in experiment [3] was inactive. For the same molecule, the results for the Potency in experiment [4] and in experiment [5] were 0.059 µM (active) and 0.187 µM (active), respectively.
As for `CN[C@H](CC(C)C)C(=O)N[C@H]1C(=O)N[C@@H](CC(N)=O)C(=O)N[C@H]2C(=O)N[C@H]3C(=O)N[C@H](C(=O)N[C@@H](C(=O)O)c4cc(O)cc(O)c4-c4cc3ccc4O)[C@H](O)c3ccc(c(Cl)c3)Oc3cc2cc(c3O[C@@H]2O[C@H](CO)[C@@H](O)[C@H](O)[C@H]2O[C@H]2C[C@](C)(N)C(O)[C@H](C)O2)Oc2ccc(cc2Cl)[C@H]1O` (stereo partly specified), the molecule was classed as inactive in experiment [1], in experiment [2] and in experiment [3].
For `CC(C)CN(C[C@@H](O)[C@H](Cc1ccccc1)NC(=O)O[C@@H]1CCOC1)S(=O)(=O)c1ccc(N)cc1`, the outcome in experiment [1], in experiment [2] and in experiment [3] was inactive.
For `CN[C@@H]1[C@H](O[C@H]2[C@H](O[C@H]3[C@H](O)[C@@H](O)[C@H](N=C(N)N)[C@@H](O)[C@@H]3N=C(N)N)O[C@@H](C)[C@]2(O)C=O)O[C@@H](CO)[C@H](O)[C@H]1O`, the outcome in experiment [1], in experiment [2] and in experiment [3] was inactive.
On to `O=P(O)(O)C(Sc1ccc(Cl)cc1)P(=O)(O)O`, for which the call in experiment [1] and in experiment [3] was inactive.
As to `CO/N=C(\C(=O)N[C@@H]1C(=O)N2C(C(=O)O)=C(COC(C)=O)CS[C@H]12)c1csc(N)n1` (stereo in doubt), the call in experiment [1] and in experiment [3] was inactive.
As for `CO[C@H]1C=CO[C@@]2(C)Oc3c(C)c(O)c4c(O)c(c5c(c4c3C2=O)=NC2(CCN(CC(C)C)CC2)N=5)NC(=O)/C(C)=C\C=C/[C@H](C)[C@H](O)[C@@H](C)[C@@H](O)[C@@H](C)[C@H](OC(C)=O)[C@@H]1C`, the call in experiment [1], in experiment [2] and in experiment [3] was inactive.
Regarding `C[N+]1(C)[C@@H]2CC(OC(=O)C(O)(c3cccs3)c3cccs3)C[C@H]1[C@@H]1O[C@@H]12` (stereo partly specified), the result in experiment [1] and in experiment [3] was inactive.
On to `CC(C)C[C@H](CN)CC(=O)O`, for which the outcome in experiment [1], in experiment [2] and in experiment [3] was inactive. In experiment [6], the cell viability, % of control (lower = more cytotoxic) came to 401%.
In the case of `CCN(CC)C(=O)[C@]1(c2ccccc2)C[C@@H]1CN`, the result in experiment [1], in experiment [2] and in experiment [3] was inactive.
In the case of `Cc1c(N)nc([C@H](CC(N)=O)NC[C@H](N)C(N)=O)nc1C(=O)N[C@H](C(=O)N[C@H](C)[C@@H](O)[C@H](C)C(=O)N[C@H](C(=O)NCCc1nc(-c2nc(C(=O)NCCCCN=C(N)N)cs2)cs1)[C@@H](C)O)[C@@H](O[C@@H]1O[C@@H](CO)[C@@H](O)[C@H](O)[C@@H]1O[C@H]1O[C@H](CO)[C@@H](O)[C@H](OC(N)=O)[C@@H]1O)c1cnc[nH]1`, the result in experiment [1] and in experiment [3] was inactive.
Consider `C=C1[C@H](CO)[C@@H](O)C[C@@H]1n1cnc2c(=O)[nH]c(N)nc21`, for which the call in experiment [1], in experiment [2] and in experiment [3] was inactive.
With `CC(C)(S)[C@@H](N)C(=O)O`, the result in experiment [1], in experiment [2] and in experiment [3] was inactive.
In the case of `CCC[C@@H]1C[C@@H](C(=O)N[C@@H]([C@H]2O[C@H](SC)[C@H](O)[C@@H](O)[C@H]2O)[C@H](C)Cl)N(C)C1`, the outcome in experiment [1] and in experiment [3] was inactive.
`N[C@@H](Cc1cc(I)c(Oc2ccc(O)c(I)c2)c(I)c1)C(=O)O`: the molecule was classed as inactive in experiment [1], in experiment [2] and in experiment [3].
For the molecule `CCCC(C)(COC(N)=O)COC(N)=O`, the result in experiment [1] and in experiment [3] was inactive.
With `CO/N=C(/C(=O)N[C@@H]1C(=O)N2C(C(=O)O)=C(COC(N)=O)CS[C@H]12)c1ccco1`, the molecule was classed as inactive in experiment [1] and in experiment [3].
As for `CSCC[C@H](NC(=O)[C@H](Cc1ccc(OS(=O)(=O)O)cc1)NC(=O)[C@@H](N)CC(=O)O)C(=O)NCC(=O)N[C@@H](Cc1c[nH]c2ccccc12)C(=O)N[C@@H](CCSC)C(=O)N[C@@H](CC(=O)O)C(=O)N[C@@H](Cc1ccccc1)C(N)=O`, the molecule was classed as inactive in experiment [1] and in experiment [3].
Regarding `CCN1C(=O)NC(c2ccccc2)C1=O` (stereo unspecified), the molecule was called inactive in experiment [1] and in experiment [3].
For the molecule `CC(C)(C)NC(=O)[C@@H]1C[C@@H]2CCCC[C@@H]2CN1C[C@@H](O)[C@H](Cc1ccccc1)NC(=O)[C@H](CC(N)=O)NC(=O)c1ccc2ccccc2n1`, the result in experiment [1], in experiment [2] and in experiment [3] was inactive.
For the molecule `CCC(=O)OC(OP(=O)(CCCCc1ccccc1)CC(=O)N1C[C@H](C2CCCCC2)C[C@H]1C(=O)O)C(C)C` (stereo partly specified), the outcome in experiment [1], in experiment [2] and in experiment [3] was inactive.
For the molecule `CCCCCCCCCCCCCCCC(=O)OCCC1CCN(CCCN2c3ccccc3Sc3ccc(S(=O)(=O)N(C)C)cc32)CC1`, the molecule was classed as inactive in experiment [1] and in experiment [3].
Turning to `Nc1ccn([C@@H]2CS[C@H](CO)O2)c(=O)n1`, the call in experiment [1] and in experiment [3] was inactive.
For `CC(=O)N=c1sc(S(N)(=O)=O)nn1C`, the molecule was classed as inactive in experiment [1] and in experiment [3].
In the case of `COc1cc(C)c(/C=C/C(C)=C/C=C/C(C)=C/C(=O)O)c(C)c1C`, the outcome in experiment [1] and in experiment [3] was inactive.
Consider `CC(C=CC1=C(C)CCCC1(C)C)=CC=CC(C)=CC(=O)O`, for which the result in experiment [1], in experiment [2] and in experiment [3] was inactive.
Consider `CCOC(=O)[C@H](CCc1ccccc1)N[C@H]1CCCN2CCC[C@@H](C(=O)O)N2C1=O`, for which the outcome in experiment [1], in experiment [2] and in experiment [3] was inactive.
Consider `CCCCCCCN(CC)CCCC(O)c1ccc(NS(C)(=O)=O)cc1` (stereo unspecified), for which the outcome in experiment [1], in experiment [2] and in experiment [3] was inactive.
Consider `NS(=O)(=O)c1cc(Cl)c(Cl)c(S(N)(=O)=O)c1`, for which the outcome in experiment [1] and in experiment [3] was inactive.
For `CC=CC1=C(C(=O)O)N2C(=O)[C@H](NC(=O)[C@H](N)c3ccc(O)cc3)[C@@H]2SC1`, the molecule was called inactive in experiment [1] and in experiment [3].
Take `O=C1Nc2ccc(Cl)cc2C(c2ccccc2Cl)=NC1O` (stereo unspecified): the molecule was called inactive in experiment [1], in experiment [2] and in experiment [3].
Regarding `CN1[C@@H]2CCC[C@@H]1CC(NC(=O)c1nn(C)c3ccccc13)C2` (stereo partly specified), the molecule was called inactive in experiment [1], in experiment [2] and in experiment [3].
For the molecule `Nc1ccn(C[C@@H](CO)OCP(=O)(O)O)c(=O)n1`, the molecule was called inactive in experiment [1] and in experiment [3].
With `C[C@@H]1O[C@@H]1P(=O)(O)O`, the outcome in experiment [1], in experiment [2] and in experiment [3] was inactive.
For `CC(=O)N1CCN(c2ccc(OC[C@H]3CO[C@](Cn4ccnc4)(c4ccc(Cl)cc4Cl)O3)cc2)CC1`, the molecule was called inactive in experiment [1], in experiment [2] and in experiment [3].
For `COC(=O)C(c1ccccc1)C1CCCCN1` (stereo unspecified), the molecule was classed as inactive in experiment [1] and in experiment [3].
For `Cc1c(C)c2c(c(C)c1O)CCC(C)(COc1ccc(CC3SC(=O)NC3=O)cc1)O2` (stereo unspecified), the result in experiment [7] was inactive.
Take `C=CC1=C(C(=O)O)N2C(=O)[C@@H](NC(=O)/C(=N\O)c3csc(N)n3)[C@H]2SC1` (stereo in doubt): the molecule was classed as inactive in experiment [1] and in experiment [3].
Take `Nc1nc(=O)n([C@@H]2CS[C@H](CO)O2)cc1F`: the call in experiment [1] and in experiment [3] was inactive.
With `CN[C@@H](C)Cc1ccccc1`, the molecule was classed as inactive in experiment [1] and in experiment [3].
Consider `CCOc1ccccc1OCC1CNCCO1` (stereo unspecified), for which the result in experiment [7] and in experiment [8] was inactive.
On to `CO[C@H]1C=CO[C@@]2(C)Oc3c(C)c(O)c4c(O)c(c5c(nc6cc(C)ccn65)c4c3C2=O)NC(=O)/C(C)=C\C=C[C@H](C)[C@H](O)[C@@H](C)[C@@H](O)[C@@H](C)[C@H](OC(C)=O)[C@@H]1C`, for which the result in experiment [1] and in experiment [3] was inactive.
`Nc1ccn([C@@H]2O[C@H](CO)[C@@H](O)C2O)c(=O)n1` (stereo partly specified): the result in experiment [1] and in experiment [3] was inactive.
Regarding `Cc1cc2nc3c(=O)[nH]c(=O)nc-3n(C[C@H](O)[C@H](O)[C@H](O)CO)c2cc1C`, the result in experiment [7] and in experiment [8] was inactive.
For the molecule `OC[C@H]1O[C@@H](n2cnc3c2NC=NC[C@H]3O)C[C@@H]1O`, the result in experiment [1] and in experiment [3] was inactive.
For the molecule `CC(=O)O[C@]1(C(C)=O)CC[C@H]2[C@@H]3C[C@H](C)C4=CC(=O)CC[C@]4(C)[C@H]3CC[C@@]21C`, the outcome in experiment [7] and in experiment [8] was inactive.
